Data as given in PubChem BioAssay.
Activity calls are given as the source filed them.

Key:
[1] = compounds binding Alexa647 anti-His antibody – biochemical, small-molecule microarray, 635 nm fluorescence, artefact control for SMM control protein annotation, primary screen (AID 1128); conditions: higher = more signal;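 note: score merges feature fluorescence with signal-to-noise for each printed compound spot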
[2] = test system: Human papillomavirus type 1a E7 protein (residues 1-88); experiment: HPV1a E7 small-molecule binders, primary screen, biochemical, small-molecule microarray, residues 1-88, 635 nm (AID 1129); conditions: small-molecule microarray binding, fluorescence 635 nm; higher = more signal
[3] = biological target: Focal adhesion kinase 1 (Homo sapiens) (UniProt Q05397); experiment: PTK2 protein binding on printed compound slides – biochemical, small-molecule microarray, 635/667 nm fluorescence, BSA, DTT, primary screen (AID 1130); conditions: 635 nm fluorescence, higher = more signal;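 note: composite of spot emission at 667 nm and signal to noise over triplicate slides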
[4] = test system: Fibrinogen (Alexa647-labelled); experiment: Alexa647-fibrinogen binding to printed small molecules – biochemical, small-molecule microarray, 635/667 nm fluorescence, artefact control for SMM control-protein annotation, profiling panel (AID 1131); conditions: fibrinogen-A647 binding fluorescence, higher = more signal;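 note: z-score merges 667 nm fluorescence with per-spot signal-to-noise over triplicate slides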
[5] = biological target: Follistatin (Homo sapiens) (UniProt P19883); experiment: FST protein binding to printed compounds – biochemical, small-molecule microarray, 635/667 nm fluorescence, primary screen (AID 1132); conditions: 635 nm fluorescence, higher = more signal
[6] = biological target: Fibroblast growth factor 2 (Homo sapiens) (UniProt P09038); experiment: basic fibroblast growth factor binding to printed compounds – biochemical, small-molecule microarray, 635/667 nm fluorescence, primary screen (AID 1133); conditions: FGF2, fluorescence 635/667, higher = more signal
[7] = JC-1 mitochondrial potential readout, lung cancer cells – cell-based, A549, JC-1 fluorescence, basal, 24 h, 100 nL, profiling panel (AID 1138); conditions: higher = more signal;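 note: A549 lung adenocarcinoma cells under basal conditions with no added stimulus; test concentration not given here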
[8] = test system: Lefty1; experiment: Lefty1 protein binding to printed compounds – biochemical, small-molecule microarray, 635/667 nm fluorescence, primary screen (AID 1139); conditions: fluorescence 635/667, higher = more signal
[9] = test system: wheat germ agglutinin (Triticum aestivum), Alexa647-labelled; experiment: Alexa647-WGA lectin binding to printed small molecules – biochemical, small-molecule microarray, 635/667 nm fluorescence, artefact control for SMM control-protein annotation, profiling panel (AID 1140); conditions: WGA-A647 binding, 635 nm fluorescence, higher = more signal;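 note: score merges 667 nm feature emission with signal to noise over triplicate slides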
[10] = biological target: Luciferin 4-monooxygenase (Photinus pyralis) (UniProt P08659); experiment: inhibition of purified Photinus pyralis luciferase – biochemical, luminescence, purified enzyme, 2006 set, primary screen (AID 1141); conditions: purified firefly luciferase, SteadyGlo luminescence, 30 min; higher = more signal, called active from +8 up or from −8 down;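 note: cell-free assay with purified firefly luciferase at 100 ng per well in PBS; test concentration not given here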
Chain of Luciferin 4-monooxygenase (Photinus pyralis) (P08659 whole entry, looked up): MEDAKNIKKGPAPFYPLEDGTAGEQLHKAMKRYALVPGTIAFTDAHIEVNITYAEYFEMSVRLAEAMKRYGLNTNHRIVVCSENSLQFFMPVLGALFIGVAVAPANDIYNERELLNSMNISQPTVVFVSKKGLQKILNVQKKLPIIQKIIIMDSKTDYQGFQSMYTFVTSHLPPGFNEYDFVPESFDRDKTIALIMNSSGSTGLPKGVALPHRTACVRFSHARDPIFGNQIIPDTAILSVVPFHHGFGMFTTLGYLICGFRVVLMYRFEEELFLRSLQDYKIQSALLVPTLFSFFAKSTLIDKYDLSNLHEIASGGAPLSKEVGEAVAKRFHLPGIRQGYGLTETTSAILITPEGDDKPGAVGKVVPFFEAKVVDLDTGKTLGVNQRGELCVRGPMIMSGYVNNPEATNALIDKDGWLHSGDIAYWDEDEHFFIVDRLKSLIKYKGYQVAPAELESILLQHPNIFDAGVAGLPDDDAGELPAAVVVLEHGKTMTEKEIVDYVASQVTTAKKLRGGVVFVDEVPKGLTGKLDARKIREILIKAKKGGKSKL

Chain of Fibroblast growth factor 2 (Homo sapiens) (P09038 whole entry, looked up): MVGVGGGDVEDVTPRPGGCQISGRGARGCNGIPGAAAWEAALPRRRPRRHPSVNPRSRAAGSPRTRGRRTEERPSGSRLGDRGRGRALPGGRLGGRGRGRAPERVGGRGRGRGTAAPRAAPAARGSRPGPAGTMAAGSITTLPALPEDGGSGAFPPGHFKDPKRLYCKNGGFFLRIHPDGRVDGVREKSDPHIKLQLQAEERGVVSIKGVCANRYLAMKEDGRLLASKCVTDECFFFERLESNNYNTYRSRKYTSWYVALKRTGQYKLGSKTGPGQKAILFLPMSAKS
Chain of Follistatin (Homo sapiens) (P19883 whole entry, looked up): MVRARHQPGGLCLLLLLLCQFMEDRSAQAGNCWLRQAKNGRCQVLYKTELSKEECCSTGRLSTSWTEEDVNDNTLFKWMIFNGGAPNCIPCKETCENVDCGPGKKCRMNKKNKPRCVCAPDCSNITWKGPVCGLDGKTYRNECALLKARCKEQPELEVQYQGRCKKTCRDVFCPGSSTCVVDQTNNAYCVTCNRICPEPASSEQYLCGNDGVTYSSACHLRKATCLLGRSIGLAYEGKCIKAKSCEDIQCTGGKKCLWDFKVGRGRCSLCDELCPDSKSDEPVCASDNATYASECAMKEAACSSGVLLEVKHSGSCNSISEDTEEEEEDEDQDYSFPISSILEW
Chain of Focal adhesion kinase 1 (Homo sapiens) (Q05397 whole entry, looked up): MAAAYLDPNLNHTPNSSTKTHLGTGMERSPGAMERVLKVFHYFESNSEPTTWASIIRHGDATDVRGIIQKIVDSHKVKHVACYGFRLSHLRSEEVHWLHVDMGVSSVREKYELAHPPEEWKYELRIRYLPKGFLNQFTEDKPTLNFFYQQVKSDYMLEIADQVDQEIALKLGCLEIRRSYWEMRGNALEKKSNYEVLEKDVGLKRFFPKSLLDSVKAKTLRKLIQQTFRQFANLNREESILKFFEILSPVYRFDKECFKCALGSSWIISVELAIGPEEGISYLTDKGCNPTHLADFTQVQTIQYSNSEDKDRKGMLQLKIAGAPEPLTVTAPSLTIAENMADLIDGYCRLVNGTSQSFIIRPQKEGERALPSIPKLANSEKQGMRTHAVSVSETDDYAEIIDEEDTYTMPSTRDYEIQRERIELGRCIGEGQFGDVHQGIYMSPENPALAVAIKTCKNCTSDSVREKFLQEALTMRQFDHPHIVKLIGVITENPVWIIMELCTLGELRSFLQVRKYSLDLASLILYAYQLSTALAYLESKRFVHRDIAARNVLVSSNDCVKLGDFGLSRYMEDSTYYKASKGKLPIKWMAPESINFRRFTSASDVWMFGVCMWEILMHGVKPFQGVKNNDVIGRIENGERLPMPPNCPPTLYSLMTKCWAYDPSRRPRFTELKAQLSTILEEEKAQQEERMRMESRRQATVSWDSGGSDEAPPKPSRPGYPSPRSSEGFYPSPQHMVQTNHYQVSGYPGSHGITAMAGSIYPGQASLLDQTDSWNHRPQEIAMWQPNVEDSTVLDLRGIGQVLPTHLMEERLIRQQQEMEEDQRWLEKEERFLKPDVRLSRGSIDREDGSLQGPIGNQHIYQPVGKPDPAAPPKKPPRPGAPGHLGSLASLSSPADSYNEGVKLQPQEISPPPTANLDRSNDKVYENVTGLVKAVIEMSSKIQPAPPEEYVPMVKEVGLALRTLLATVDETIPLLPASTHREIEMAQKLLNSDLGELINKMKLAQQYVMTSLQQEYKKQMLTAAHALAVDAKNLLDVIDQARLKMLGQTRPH

| Compound | composite z-score [1] | composite z-score [2] | composite z-score [3] | composite z-score [4] | composite z-score [5] | composite z-score [6] | z-score [7] | composite z-score [8] | composite z-score [9] | z-score [10] |
| --- | --- | --- | --- | --- | --- | --- | --- | --- | --- | --- |
| COCCCNC(=O)[C@]1(Cc2ccccc2CN=[N+]=[N-])N=C(c2ccc(OCCCO)cc2)O[C@@H]1c1ccccc1CN=[N+]=[N-] | 2.28 | 1.2 | 0.11 | 0.954 | 0.701 | 0.244 | 1.28 | -0.449 | 1.02 | -0.107 (inactive) |
| C#CCNS(=O)(=O)N(C)C | 0.446 | 0.928 | 0.17 | 0.276 | 0.103 | 0.203 | 0.497 | 0.643 | 0.0088 | 0.991 (inactive) |
| COCCCNC(=O)[C@@]1(Cc2ccccc2N=[N+]=[N-])N=C(c2ccc(OCCCO)cc2)O[C@H]1c1ccccc1CN=[N+]=[N-] | 2.71 | 1.23 | 1.06 | 0.998 | 1.04 | 0.969 | 1.64 | -0.113 | 1.05 | -3.93 (inactive) |
| C=CC[C@]1(C(=O)N(C)C)N=C(c2ccc(OCCCO)cc2)O[C@H]1c1ccccc1 | 0.661 | 1.23 | 1.04 | 0.951 | 0.915 | -0.165 | -0.259 | 0.457 | 0.149 | -1.52 (inactive) |
| COCC1=C([C@H](O)CCc2ccccc2)[C@H](CO)[C@@H]2C(=O)N(C)C(=O)[C@@H]2C1 | -0.0971 | -0.204 | 0.0647 | -0.114 | 0.191 | 0.584 | 0.982 | 0.388 | -0.368 | -1.08 (inactive) |
| C=CCN1C(=O)[C@@]2(O[C@@H](CCO)[C@H]([Si](C)(C)c3ccc(OC)cc3)[C@H]2C)c2cc(NC(=O)[C@H](C)O)ccc21 | 2.01 | 1.19 | 1.38 | 0.114 | 0.346 | 0.0211 | 2.74 | 0.582 | 0.98 | -0.676 (inactive) |
| C#CCOC(=O)N[C@H](C=CCCCC)c1ccccc1 | 1.33 | 0.95 | 0.4 | 0.762 | -0.101 | -0.204 | 0.59 | -1.09 | 0.817 | 0.597 (inactive) |
| N#Cc1ccc(NN2C(C(O)c3ccco3)C=CC3C(=O)N(c4ccccc4)C(=O)C32)cc1 (stereo not given) | 0.716 | -0.0085 | 0.788 | 0.251 | 0.552 | -0.302 | -0.244 | -0.231 | 0.754 | -0.72 (inactive) |
| COC(=O)[C@@]1(Cc2ccc(OC)cc2)[C@H]2c3cc(C(=O)N(C)C)n(Cc4cc(C)n(C)n4)c3C[C@H]2CN1C(=O)c1ccccc1 | 1.08 | 1.29 | 0.405 | -0.842 | -0.396 | -0.233 | -1.14 | -0.0189 | 0.262 | 1.01 (inactive) |
| O=C(NCc1ccccc1)[C@]1(Cc2ccccc2)N=C(c2ccc(OCCCO)cc2)O[C@@H]1c1ccccc1 | 2.31 | 1.2 | 0.121 | 0.817 | -0.0037 | -0.0759 | 2 | -0.501 | 0.648 | -0.794 (inactive) |
| CCN(CC)c1ccc(N2CC=CC34O[C@@H]5/C=C\CCCOC(=O)C5[C@H]3C(=O)N(CCCCCCO)[C@@H]4C2=O)cc1 (stereo not given in full) | 1.27 | -0.299 | -0.177 | -0.801 | -1.21 | -0.616 | 1.1 | -0.324 | -0.22 | -1.9 (inactive) |
| COc1ccc([Si](C)(C)[C@H]2[C@H](CCn3cc(CCO)nn3)O[C@@]3(C(=O)N(Cc4cccc(N5C(=O)c6cccc7cccc5c67)c4)c4ccccc43)[C@@H]2C)cc1 | 0.246 | 1.05 | 0.124 | 0.497 | 0.958 | 0.691 | -0.338 | 1.21 | 0.878 | -1.54 (inactive) |
| COC(=O)[C@@]1(Cc2ccc(F)cc2)[C@H]2c3cc(C(=O)N4CCCC4)n(Cc4ccccc4)c3C[C@H]2CN1C(=O)c1ccccc1 | 1.66 | 0.923 | 1.08 | 0.805 | 0.724 | -0.481 | -1.23 | -0.0042 | 0.768 | 2.22 (inactive) |
| COCCCNC(=O)[C@@]1(Cc2ccccc2CN=[N+]=[N-])N=C(c2ccc(OCCCO)cc2)O[C@H]1c1ccccc1N=[N+]=[N-] | 2.29 | 1.19 | 0.543 | 0.931 | 1.35 | 1.18 | 3.53 | 0.0538 | 1.2 | -4.87 (inactive) |
| O=C1C[C@@](C(=O)O)(c2ccc([N+](=O)[O-])cc2)[C@@H](c2ccc(CO)cc2)N1CC12CC3CC(CC(C3)C1)C2 | 1.2 | 1.19 | 0.486 | 0.732 | 0.563 | -0.119 | 2.19 | 0.43 | 1.02 | -0.162 (inactive) |
| C=C(CCCC)/C(=C/C[C@@H](OC(=O)c1ccncc1)c1ccccc1OCCO)c1cc(C(=O)OC)ccc1OC | 2.82 | 1.22 | 1.38 | 0.979 | 0.549 | 0.213 | 3.24 | 0.444 | 1 | -1.76 (inactive) |
| CC(C)C(CO)N1C(=O)[C@@H]2[C@H]3C(=O)OCC=C[C@H]3OC23C=CCN(Cn2nnc4ccccc42)C(=O)[C@@H]13 (stereo not given in full) | 0.36 | -0.938 | 0.118 | -0.424 | -0.802 | -1.05 | -0.58 | -1.72 | -0.203 | 0.152 (inactive) |
| COCCOC(=O)N1C(=O)[C@@]2(c3cc(C#CCC(C(=O)OC)C(=O)OC)ccc31)[C@H](c1ccc(OCCO)cc1)N1[C@H](c3ccccc3)[C@H](c3ccccc3)OC(=O)[C@H]1[C@@H]2C(N)=O | 1.38 | 1.2 | 1.16 | 0.924 | 1.28 | 1.13 | -0.921 | 0.484 | 0.386 | -1.23 (inactive) |
| CCCC=C(CCC)[C@@H](NC(=O)Cc1ccccc1)c1ccc(C(=O)OC)cc1 | 1.2 | 0.821 | 0.563 | 0.714 | 0.28 | 0.0515 | -0.298 | -0.365 | 1.03 | 1.54 (inactive) |
| C=C(/C(=C/C[C@@H](OC(=O)c1ccncc1)c1ccccc1OCCO)c1cnc2ccccc2c1)C(C)C | 1.18 | 0.896 | 0.204 | 0.963 | 1.45 | 1.87 | 0.494 | 1.65 | 0.869 | -1.08 (inactive) |
| COc1cc(C(O)C2C=CC3C(=O)NC(=O)C3N2Nc2ccc(Cl)cc2Cl)cc(OC)c1OC (stereo not given) | 1.32 | 1.24 | 0.105 | 0.866 | 1.14 | -0.0812 | 0.275 | 0.286 | 0.871 | -0.0332 (inactive) |
| CC1C=C(CCCO)C=C(C(=O)OCCS(C)(=O)=O)C(C(=O)OCCS(C)(=O)=O)=CN1Cc1cccc(OC(F)(F)F)c1 (stereo not given) | 1 | 0.799 | -0.0696 | 1.02 | 0.0361 | -0.356 | 0.848 | -0.309 | 0.785 | -0.234 (inactive) |
| COC(=O)c1c(CC[C@@H](CO)NC(=O)N[C@@H](C)Cn2cc(C3(O)CCCC3)nn2)oc(C(C)=O)c1C(=O)OC | 0.863 | -0.0221 | -0.118 | 0.188 | 0.511 | 0.0707 | -0.638 | 1.54 | 1.3 | 0.315 (inactive) |
| C=CC[C@]1(C(=O)NCC(O)CO)N=C(c2ccc(OCCCO)cc2)O[C@H]1c1ccccc1N=[N+]=[N-] (stereo not given in full) | 2.28 | 0.653 | 0.302 | 0.66 | 1.1 | 0.264 | -0.152 | -0.661 | 0.986 | -6.91 (inactive) |
| [N-]=[N+]=NCc1ccccc1C[C@]1(C(=O)NCCN2CCOCC2)N=C(c2ccc(OCCCO)cc2)O[C@H]1c1ccccc1 | 0.478 | 1.22 | 0.378 | 1.01 | 1.39 | 0.473 | 1.02 | 0.649 | 0.556 | 0.375 (inactive) |
| C[N+](C)(C)CCCCNC(=O)[C@H]1C[C@H]2C(=O)NCC(=O)N2[C@H]1c1ccc(O)cc1 | 3.01 | 0.241 | -0.169 | -0.0907 | 1.41 | 1.91 | 0.244 | 1.49 | -0.287 | -0.367 (inactive) |
| CCCCC(CC)C(O)C1C=CC2C(=O)NC(=O)C2N1Nc1ccccn1 (stereo not given) | 2.27 | 1.17 | 0.178 | 1 | 0.962 | -0.539 | 0.933 | 0.21 | 1.21 | -1.55 (inactive) |
| C=CCC(OC(C)=O)[C@@H]1[C@@H](N(Cc2cccc3ccccc23)C(=O)Cc2ccc(F)cc2)c2cc(OCCCO)ccc2N1C(=O)Cc1ccc(OC)cc1 (stereo not given in full) | -0.241 | -0.0072 | -0.142 | 0.766 | 0.532 | -0.109 | -0.189 | 0.391 | 0.672 | 0.678 (inactive) |
